IL-1B inflam inh = blocks inflammasome-driven IL-1 beta release. activity change, % at 57.5 µM. hit rate 4.7% among 360,000. AID 743279. THP-1 LPS/ATP IL-1B secretion, AlphaLISA, 16 h; stronger effect = lower value; in the data active = activity change below about -50%; inconclusive = mostly about -30% to -49%
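THP-1 cells pretreated 1 hr with compounds (up to 57.5 uM final), then stimulated with LPS (250 ng/mL final) plus ATP (1.25 mM final); secreted IL-1B measured by AlphaLISA after 16 hr, decreased signal indicating inhibition.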
ELG1 DNA repair = ELG1-dependent DNA repair inhibition; HEK293T ELG1-luciferase reporter, luminescence, 16 h; DNA damage induced by 5-fluorouridine; Potency, µM (highest dose often 46.1 µM), actives largely listed as inhibitors; hit rate 2.3% among 330,000; note: nearly all actives have a fitted effect of over 55% in size
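Quantitative HTS, concentration-response format. 2,000 cells/well co-treated with 5-fluorouridine and compound, 16 hr in 5% CO2 at 37 °C; ONE-Glo luminescence read after 30 min.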
RORgamma inh = ROR gamma (mouse) transcription inhibition | P51450 | Drosophila S2 Gal4-RORgamma UAS-luciferase reporter, 20 h | Potency, µM (top dose mostly 53.6 µM), actives largely listed as inhibitors | hit rate 5.4% among 310,000; note: nearly all actives have a fitted effect of over 60% in size
Target sequence (P51450 whole entry, looked up, the tested form may be a part): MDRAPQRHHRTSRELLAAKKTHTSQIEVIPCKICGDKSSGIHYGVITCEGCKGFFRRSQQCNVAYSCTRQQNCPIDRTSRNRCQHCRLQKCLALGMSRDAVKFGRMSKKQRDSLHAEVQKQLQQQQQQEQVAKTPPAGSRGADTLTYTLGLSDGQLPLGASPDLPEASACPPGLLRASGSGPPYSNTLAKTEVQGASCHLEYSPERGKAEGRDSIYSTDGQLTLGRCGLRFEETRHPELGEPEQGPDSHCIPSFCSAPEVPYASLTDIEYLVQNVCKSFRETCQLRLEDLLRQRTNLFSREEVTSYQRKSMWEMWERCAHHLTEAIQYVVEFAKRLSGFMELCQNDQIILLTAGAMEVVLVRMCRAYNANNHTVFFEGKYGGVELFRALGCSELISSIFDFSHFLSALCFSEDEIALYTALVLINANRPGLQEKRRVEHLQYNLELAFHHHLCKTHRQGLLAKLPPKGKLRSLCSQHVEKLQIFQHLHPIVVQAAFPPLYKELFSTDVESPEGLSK
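Compounds are pin-transferred onto Drosophila Schneider cells expressing a copper-inducible Gal4–ROR gamma transactivation domain fusion. After 1 hr, copper sulfate is added to 700 uM final; luciferase is read 20 hr later.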
TDP1 cell CPT = DT40-hTDP1 cell growth loss with CPT; chicken DT40 Tdp1-/-;hTDP1 cells + 20 nM CPT, ATP luminescence, 48 h; Potency, µM (series often up to 46.2 µM), hits mostly inhibitors; hit rate 12% among 420,000; AID 686979; note: nearly all actives have a fitted effect of over 55% in size
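Chicken DT40 Tdp1-/- cells stably complemented with human TDP1 were seeded at 400 cells/well in medium containing 20 nM camptothecin, exposed to pin-transferred compounds, and grown at 37 °C for at least 48 hr. Viability was read as ATP luminescence.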
VP16 counter = inhibits Gal4-VP16 luciferase reporter, ROR gamma counter-screen. Drosophila S2 Gal4-VP16 UAS-luciferase, luminescence, 20 h. Potency, µM (titrated, usually from 53.6 µM), hits mostly inhibitors. hit rate 3.5% among 310,000. AID 2546;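 note: Gal4-VP16 expression switched on by copper sulfate through the metallothionein promoter; nearly all actives have a fitted effect of over 50% in size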
DT40 TDP1 no CPT = qHTS for Inhibitors of human tyrosyl-DNA phosphodiesterase 1 (TDP1): qHTS in cells in absence of CPT; DT40 Tdp1-/- hTDP1 cells, no CPT, ATP luminescence, 48 h; Potency, µM (highest dose often 46.2 µM), usual class: inhibitors; hit rate 15% among 420,000; note: nearly all actives have a fitted effect of over 55% in size
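Stably hTDP1-transfected Tdp1-null chicken DT40 cells were treated with library compounds minus camptothecin and grown for at least 48 hr at 37 °C, after which cellular ATP was quantified by luminescence.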
A number is an active result; [ ] = dose if it differs, or a comment. Hits are enriched below; roughly 21% of the tested compounds scored in any of these assays. Unless noted, calls come from the whole dose curve; as a rule, active = well fitted curve in the direction sought with a large enough effect; inconclusive = small, poorly fitted or top-dose-only effect, or another doubt; inactive = no such curve, though single readings can be large; an effect the other way counts as inactive or inconclusive.

For CCc1ccc(NC(=O)CSc2nc3ccsc3c(=O)n2CCC(=O)O)cc1 the results were IL-1B inflam inh inactive, ELG1 DNA repair inconclusive, RORgamma inh inactive, TDP1 cell CPT inactive, VP16 counter inactive and DT40 TDP1 no CPT inactive.
Cc1[nH]nc(Nc2ccc(C(C)C)cc2)c1[N+](=O)[O-] was read as IL-1B inflam inh -51, ELG1 DNA repair inconclusive, RORgamma inh inactive, TDP1 cell CPT inactive, VP16 counter inconclusive and DT40 TDP1 no CPT inconclusive.
Screening COc1ccccc1S(=O)(=O)Cc1ccc(C(=O)N2CCOCC2)o1 returned IL-1B inflam inh inactive, ELG1 DNA repair inactive, RORgamma inh inactive, TDP1 cell CPT inactive, VP16 counter inactive and DT40 TDP1 no CPT inactive.
COc1cccc(C(=O)NCCSc2c(C)[nH]c3ccccc23)c1OC was read as IL-1B inflam inh inactive, ELG1 DNA repair 23µM, RORgamma inh inactive, TDP1 cell CPT inconclusive, VP16 counter inactive and DT40 TDP1 no CPT inconclusive.
For CCOc1ccccc1Nc1nnc(SCc2nnc(-c3cc(OC)c(OC)c(OC)c3)o2)s1 the results were IL-1B inflam inh inconclusive, ELG1 DNA repair 5.8µM, RORgamma inh inactive, TDP1 cell CPT inconclusive, VP16 counter inconclusive and DT40 TDP1 no CPT 13µM.
COC(=O)c1cc(NC(=O)CC2SC(=Nc3ccccc3)N(CCc3c[nH]c4ccccc34)C2=O)cc(C(=O)OC)c1 (stereo not drawn) was read as IL-1B inflam inh inactive, ELG1 DNA repair inactive, RORgamma inh inactive, TDP1 cell CPT 16.4µM, VP16 counter inactive and DT40 TDP1 no CPT inconclusive.
For O=C(COc1cc2oc(=O)c3c(c2cc1Cl)CCC3)N1C[C@H]2C[C@@H](C1)c1cccc(=O)n1C2 the results were IL-1B inflam inh inactive, ELG1 DNA repair inconclusive, RORgamma inh inactive, TDP1 cell CPT inactive, VP16 counter inactive and DT40 TDP1 no CPT inactive.
`O=C(Nc1c(-c2ccccc2)nc2ccccn12)c1ccccc1` gave IL-1B inflam inh inactive, ELG1 DNA repair inactive, RORgamma inh inactive, TDP1 cell CPT inactive, VP16 counter inactive and DT40 TDP1 no CPT inactive.
Screening CN1CC(=O)N2[C@H]3c4ccccc4OC[C@@H]3[C@H](c3ccccc3)[C@]2(C)C1=O returned IL-1B inflam inh inactive, ELG1 DNA repair inactive, TDP1 cell CPT inactive and DT40 TDP1 no CPT inactive.
Screening O=C(NC1CC1)c1ccc(CSCc2ccc(Cl)cc2)o1 returned IL-1B inflam inh inactive, TDP1 cell CPT inconclusive and DT40 TDP1 no CPT 21µM.
C/C(=N\NC(=O)CN1CCCCC1)c1cccc([N+](=O)[O-])c1 was read as IL-1B inflam inh inactive, TDP1 cell CPT inactive and DT40 TDP1 no CPT inactive.
Screening CC(=O)OC[C@H]1O[C@@H](O/N=C(\C)CCN2CCc3nc(-c4ccccc4)c(-c4ccccc4)cc3C2)[C@H](OC(C)=O)[C@@H](OC(C)=O)[C@H]1OC(C)=O returned RORgamma inh inactive[10 µM] and VP16 counter inactive[10 µM].
For Cc1cc2oc(C(=O)Nc3sc4c(c3C(=O)NCC3CCCO3)CCCC4)cc(=O)c2cc1C (stereo not drawn) the results were TDP1 cell CPT inactive and DT40 TDP1 no CPT inactive.
COc1ccc(C(=O)Nc2nc(CC(=O)NCCc3ccccc3OC)cs2)cc1 was read as IL-1B inflam inh inactive, ELG1 DNA repair inconclusive, TDP1 cell CPT inconclusive and DT40 TDP1 no CPT inconclusive.
Cc1cc(OCC(O)CN2CCc3ccccc3C2)ccc1Cl (stereo not drawn) was read as IL-1B inflam inh -62, ELG1 DNA repair inactive, RORgamma inh inactive, TDP1 cell CPT inactive, VP16 counter inconclusive and DT40 TDP1 no CPT inconclusive.
Screening Oc1ccc(CCc2ccccn2)cc1 returned IL-1B inflam inh inactive, TDP1 cell CPT inconclusive and DT40 TDP1 no CPT inactive.
CCOC(=O)N1CCN(C(=O)CSc2ccc3nnc(-c4cccnc4)n3n2)CC1 was read as IL-1B inflam inh inactive, ELG1 DNA repair inactive, RORgamma inh inactive, TDP1 cell CPT inconclusive, VP16 counter inactive and DT40 TDP1 no CPT 18µM.
N#C/C(=C\C1=C(N2CCOCC2)C(=C\c2ccc(Cl)cc2)/CC1)C(=O)Nc1ccccc1F was read as IL-1B inflam inh inactive, ELG1 DNA repair inconclusive, RORgamma inh inconclusive, TDP1 cell CPT 16µM, VP16 counter inactive and DT40 TDP1 no CPT 12µM.
`CC(C)(C)NC(=O)C1c2ccccc2OCC(=O)N1CCc1ccccc1` (stereo not drawn) gave IL-1B inflam inh inactive, TDP1 cell CPT inactive and DT40 TDP1 no CPT inactive.
`CCn1c(C(=O)N2CCC(C(=O)NCCc3ccc(OC)cc3OC)CC2)cc2sccc21` gave TDP1 cell CPT 21µM and DT40 TDP1 no CPT 15µM.
`COc1ccc(C(=O)N=c2nc(-c3ccccc3)n(-c3ccccc3)s2)cc1` gave TDP1 cell CPT 13µM and DT40 TDP1 no CPT inconclusive.
Screening CCOC(=O)c1c(C)sc2c1N(C(=O)CN(CC)CC)c1cc(Cl)ccc1S2 returned IL-1B inflam inh inactive, ELG1 DNA repair inactive, RORgamma inh inactive, TDP1 cell CPT 18µM, VP16 counter inactive and DT40 TDP1 no CPT inconclusive.
For COc1ccc(CC(=O)OCC(=O)c2ccc(S(=O)(=O)N3CCCCC3)cc2)cc1 the results were IL-1B inflam inh inactive, ELG1 DNA repair inactive, TDP1 cell CPT inactive and DT40 TDP1 no CPT inactive.
For Cc1ccc(OC(=O)c2cc(-c3ccc4c(c3)OCCO4)on2)c(C)c1 the results were TDP1 cell CPT inactive and DT40 TDP1 no CPT inactive.
Nc1ncnc2c1ccn2[C@H]1CN(Cc2ccc(Cl)cc2)C[C@@H](CO)O1 was read as IL-1B inflam inh inactive, TDP1 cell CPT 16.4µM and DT40 TDP1 no CPT 13µM.
CC(Cl)C(=O)N1c2ccccc2CCc2ccccc21 (stereo not drawn) was read as IL-1B inflam inh inactive, ELG1 DNA repair inactive, RORgamma inh inactive, TDP1 cell CPT inconclusive, VP16 counter inactive and DT40 TDP1 no CPT 13µM.
`COc1ccc(-n2nc3c(c2NC(=O)C(C)Cl)CSC3)cc1` (stereo not drawn) gave IL-1B inflam inh inactive, ELG1 DNA repair inactive, RORgamma inh inactive, TDP1 cell CPT inactive, VP16 counter inactive and DT40 TDP1 no CPT inactive.
COc1ccc(-c2nn(-c3ccccc3)cc2/C=N/NC(=O)c2ccc(Br)o2)cc1 was read as IL-1B inflam inh inactive, ELG1 DNA repair inconclusive, RORgamma inh 1.26µM, TDP1 cell CPT 20.6µM, VP16 counter 3.98µM and DT40 TDP1 no CPT 20.6µM.
For COc1ccc(OC)c(-c2noc(N3CCN(c4cccc(C)c4C)CC3)n2)c1 the results were TDP1 cell CPT inactive and DT40 TDP1 no CPT inactive.
For CN(Cc1ccc(F)cc1)C(=O)c1cccc(S(=O)(=O)NCc2ccccc2)c1 the results were IL-1B inflam inh inactive, ELG1 DNA repair inactive, TDP1 cell CPT inconclusive and DT40 TDP1 no CPT inconclusive.
